The source made the active and inactive calls. How the calls were made is not given here.
Potency means the concentration at half of the fitted maximal effect.

This assay deals with HIV-1 nucleocapsid protein NCp7 (binding to TG oligonucleotide). Description: HIV Nucleocapsid (AID 346).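 Further: potency is for inhibitors that block NC binding and lower polarization.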 The note with it: HIV-1 NC / fluorescein-TGTGTGTG probe, fluorescence polarization. An outline of the steps:
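Inhibition of nucleocapsid binding to single-stranded 5'-TGTGTGTG probe (10 nM) was measured by fluorescence polarization after 1 hr at room temperature with 100 nM protein under high-salt, zinc-containing, reducing conditions.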
Background: Fluorescence polarisation rises when a labelled molecule tumbles more slowly, as on binding a larger partner.
In the case of `O=c1c(-c2ccc(F)cc2)nc2cnc(Nc3ccccc3)nc2n1C1CC1`, the Potency is > 20 µM (inactive). Consider `COc1ccc(C(=O)N2CCC3(CCCN(c4ccccc4)C3)CC2)cc1`, for which the Potency was > 20 µM (inactive).

As to `COc1ccccc1-c1nccc(NCc2cccnc2)n1`, the Potency is > 20 µM (inactive). Turning to `Cn1c(=O)c(-c2ccc(F)c(F)c2)nc2cncnc21`, the Potency was > 4 µM (inactive). Turning to `CC(=O)N1CCC[C@@]2(CCN(Cc3cc(C(F)(F)F)cc(C(F)(F)F)c3)C2)C1`, the Potency is > 20 µM (inactive). As for `COc1ccc2[nH]cc(CCNc3cc(-c4cccnc4)ncn3)c2c1`, the figure is > 20 µM (inactive); as for `COc1ccccc1CNc1ccnc(-c2ccc(C(=O)N(C)C)cc2)n1`, > 20 µM (inactive). For `c1ccc(CNc2ncnc3ccc(-c4ccc5c(c4)OCO5)cc23)cc1`, the Potency was > 20 µM (inactive). The figure for `COc1ccccc1CN1CCCC2(CCN(C(=O)c3cc(C(F)(F)F)cc(C(F)(F)F)c3)CC2)C1` is > 20 µM (inactive); for `COc1ccc(-c2nc3cnc(N4CCNCC4)nc3n(CCC#N)c2=O)cc1` it is > 20 µM (inactive); for `COc1ccc(-n2c(=O)c(-c3cn(C)c4ccccc34)nc3cnc(N4CCOCC4)nc32)cc1` it is > 20 µM (inactive). The figure for `N#Cc1ccccc1-c1ccc2ncnc(NCc3cccnc3)c2c1` is > 20 µM (inactive). The figure for `Cc1cnc(CNc2ncnc3ccc(-c4c(C)noc4C)cc23)cn1` is > 20 µM (inactive); for `Cc1nc2cncnc2n(C2CC2)c1=O` it is > 20 µM (inactive); for `O=C(c1cccc(F)c1)N1CCC[C@@]2(CCN(c3ncccn3)C2)C1` it is > 20 µM (inactive).

(Values after PubChem BioAssay (NCATS).)
